Sampled rows, rich in hits. Any-hit rate of the full collection: about 3%.
VDR inh: vitamin D3 receptor (human) inhibition; hit rate 0.93% among 400,000; Potency, µM, without a hit: max response, negative = inhibition, usual class: inhibitors; VDR-SRC2-3 peptide fluorescence polarization, 2 h; AID 504847; P11473
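Measured by FP: displacement of SRC2-3 coactivator peptide from VDR by library compounds, following a two-hour ambient incubation.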
KAT2A inh: blocks human GCN5L2 histone acetyltransferase; GCN5L2 HAT assay, ThioGlo1 CoA-SH fluorescence; Potency, µM (titrated, usually from 58.9 µM), for inactives: at the highest dose activity change, negative = inhibition, most hits filed as inhibitors; hit rate 0.21% among 390,000; AID 504327
Target sequence (Q92830 whole entry, looked up): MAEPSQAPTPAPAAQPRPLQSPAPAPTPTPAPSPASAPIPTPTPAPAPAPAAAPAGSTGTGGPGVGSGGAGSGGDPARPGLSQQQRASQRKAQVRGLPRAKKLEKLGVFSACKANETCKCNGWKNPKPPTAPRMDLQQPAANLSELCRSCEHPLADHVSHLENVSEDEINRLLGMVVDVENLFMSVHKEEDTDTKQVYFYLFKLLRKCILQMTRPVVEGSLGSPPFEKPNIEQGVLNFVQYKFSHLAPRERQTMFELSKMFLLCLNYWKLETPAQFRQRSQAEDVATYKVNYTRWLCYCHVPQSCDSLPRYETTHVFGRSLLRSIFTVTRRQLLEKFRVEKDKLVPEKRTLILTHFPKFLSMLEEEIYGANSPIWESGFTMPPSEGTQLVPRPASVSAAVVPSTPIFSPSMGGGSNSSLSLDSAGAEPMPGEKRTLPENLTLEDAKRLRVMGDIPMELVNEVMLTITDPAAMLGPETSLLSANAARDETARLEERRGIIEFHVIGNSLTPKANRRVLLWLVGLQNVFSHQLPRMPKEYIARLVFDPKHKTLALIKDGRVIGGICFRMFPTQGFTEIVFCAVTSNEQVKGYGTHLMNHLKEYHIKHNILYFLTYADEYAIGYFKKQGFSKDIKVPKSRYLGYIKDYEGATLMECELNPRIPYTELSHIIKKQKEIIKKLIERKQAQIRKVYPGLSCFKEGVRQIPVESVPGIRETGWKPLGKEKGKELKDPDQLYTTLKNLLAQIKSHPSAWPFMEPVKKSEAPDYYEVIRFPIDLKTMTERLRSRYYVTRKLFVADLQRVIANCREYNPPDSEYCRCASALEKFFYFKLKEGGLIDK
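GCN5L2 (20nM final) in 50mM HEPES, 0.1mM EDTA pH 7.5, 0.01% Tween-20 was preincubated 15 min at room temperature with compound, then given ThioGlo1 (50uM), H3(1-25) peptide (75uM) and acetyl-CoA (70uM); CoA-thiol fluorescence (Ex340/Em540) was read at 0 and 20 min.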
12-LOX inh: ALOX12 (human) lipoxygenase inhibition; hit rate 1.1% among 580,000; P18054; Potency, µM (doses to about 108 µM), inactives show top-dose activity change, negative = inhibition, hits mostly inhibitors; AID 1671190; purified 12hLO, xylenol orange hydroperoxide absorbance
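Purified human 12hLO (150 nM final) in 25 mM Hepes, 0.01% Triton X-100, pH 7.0 was preincubated 15 min at room temperature with compound. Then 40 uM arachidonic acid was added, 30 min. Hydroperoxide was read by Fe-XO absorbance ratio 573/405 nm.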
PLK1 PBD inh: inhibitors of human PLK1 polo-box domain binding; Potency, µM, inactives show max response, negative = inhibition, most hits filed as inhibitors; hit rate 2.8% among 360,000; Plk1 PBD binding of FITC phosphopeptide, fluorescence polarization; AID 720504; P53350; also: series mostly up to about 57 µM; nearly all actives have a fitted effect of over 65% in size
Active calls of the source: *; u = inconclusive; x = not tested or not shown; ! = a repeat was not active; [ ] = remark or other dose. Calls follow the shape of the dose curve; as a rule, active = well fitted curve in the direction sought with a large enough effect; inconclusive = small, poorly fitted or top-dose-only effect, or another doubt; inactive = no such curve, though single readings can be large; an effect the other way counts as inactive or inconclusive. % is scaled to controls: 0 for no effect and ±100 for the full control effect; potency is read from the fitted curve at half-maximal effect.

SMILES	VDR inh	KAT2A inh	12-LOX inh	PLK1 PBD inh
O=C(CSc1nc2ccccc2o1)Nc1ccc(F)cc1	x	x	-19%	x
COc1ccc(Cl)cc1/C=C1/C(=O)ON=C1C	u	28%	32µM*	u
CC(Oc1cccc(Cl)c1)C(=O)NCc1ccc(S(N)(=O)=O)cc1 (stereo not given)	u	-9%	-5%	19µM*
COc1cc2c(cc1OC)C(c1ccc(-c3ccccc3Cl)o1)=NCC2	-7%	-3%	40µM*	-13%
CC(C)C1Cc2c(sc(NC(=S)NC(=O)c3ccccc3)c2C#N)CO1 (stereo not given)	-23%	3%	-7%	24µM*
NC(=O)C1CCN(C2=C(NS(=O)(=O)c3ccccc3)C(=O)c3ccccc3C2=O)CC1	-3%	-7%	-21%	-18%
Cc1ccc(Nc2nc(-c3c(C)nc4sccn34)cs2)cc1	x	x	7.1µM*	x
COCCC(=O)N1CCC(Oc2ccc(C(=O)N(C)C3CCCCC3)cc2)CC1	1%	-6%	27%	-7%
Cc1ccc(-c2[nH]ncc2CN2C[C@@H](CO)[C@H](c3ccccn3)C2)cc1	x	x	-17%	x
CN(C)Cc1ccc(CNC(=O)c2nn(-c3ccc(F)cc3)c3c2CCC3)cc1	x	x	2%	x
COc1ccccc1CCNC(=O)C(=O)NCc1n[nH]c(=O)c2ccccc12	x	x	-1%	x
Cc1c(CC(=O)N2CCN(C(=O)C3COc4ccccc4O3)CC2)c(=O)oc2cc(O)ccc12 (stereo not given)	2%	28µM*	-8%	-13%
Cc1cccc(S(=O)(=O)NNC(=O)Cc2cccn2C)c1	-16%	-3%	u	27µM*
COc1ccc(C(=O)NC(=S)NCc2ccco2)cc1OC	14%	-15%	u	-7%
O=C(O)c1cnc(-c2ccccc2)nc1Sc1ccc(Cl)cc1	-2%	-1%	2%	21µM*
CNC(=O)N1CCCC1c1nc(C2CN(C(=O)c3cnccn3)C2)no1 (stereo not given)	x	x	36%	x
COc1cccc(CNC(=O)CNS(=O)(=O)c2ccc(Br)s2)c1	-7%	-15%	-20%	-9%
Nc1[nH]c(C(=O)c2ccccc2)c(-c2ccc(Br)cc2)c1C(=O)c1ccc(Br)cc1	x	x	u	-22%
Cc1ccc2[nH]cc(C(C(=O)O)N3CCN(c4ccc(F)cc4)CC3)c2c1 (stereo not given)	x	x	-8%	x
CSC1=NCCN1C(=O)C(C)Oc1ccccc1 (stereo not given)	-20%	-2%	-4%	30µM*
Cc1ccccc1-c1ccc2ncnc(N3CCOCC3)c2c1	56µM*	-22%	u	x
Cc1ccc(Sc2ccc(NC(=O)c3cccc4ccccc34)cc2)c(C)c1	x	x	-25%	x
O=C1/C(=C\c2ccco2)CCC/C1=C\c1ccco1	u	u	25µM*	5%
CCOc1cc(CNc2ccc(O)cc2)cc(Cl)c1OCc1ccccc1	-6%	-34%	116%	x
CC1=C/C(=C/N(C)c2ccccc2)C(=O)S1	u	-15%	u	27µM*
SMILES	VDR inh	KAT2A inh	12-LOX inh	PLK1 PBD inh
COc1ccc(OCC(O)Cn2c(=N)n(CCN3CCCCC3)c3ccccc32)cc1 (stereo not given)	-11%	-3%	u	2.7µM*
O=C(Oc1ccc(Cl)cc1)C1CCCC(C(=O)Oc2ccc(Cl)cc2)C1 (stereo not given)	x	x	14%	x
O=C(NC1CCCCC1)N1Cc2[nH]cnc2C[C@H]1c1nc(-c2cccc([N+](=O)[O-])c2)no1	x	x	6.3µM*	x
O=C(Cn1cc2c(n1)CCCC2)Nc1ccccc1Cl	-17%	0%	109%	24µM*
CCNC(=O)c1c(N)sc2c1CCCCC2	x	-6%	x	x
O=C(NCc1ccco1)c1cc([N+](=O)[O-])ccc1N1CCCCC1	u	-5%	-18%	24µM*
CCC(=O)OC1(C)C(=O)C2=COC(c3ccc(OC)cc3)=CC2=C(Br)C1=O (stereo not given)	u	-3%	50µM*	u
O=C(O)c1ccc(COc2ccccc2/C=C2\NC(=O)N(Cc3ccccc3)C2=O)cc1	-16%	-8%	u	19µM*
O=c1c(C(c2ccc(F)cc2)c2c(O)nc3n(c2=O)CCS3)c(O)nc2n1CCS2	u	-2%	0%	19µM*
O=C(c1nn2c(C(F)(F)F)cc(-c3ccc(F)cc3)nc2c1Cl)N1CCOCC1	-4%	-7%	11%	27µM*
Cc1cc(C)c2cc(C(=O)N3CCCCC3)[nH]c2c1C	x	x	-40%	x
O=C(CC(c1ccccc1)c1ccccc1)N1CCN(C/C=C/c2ccccc2)CC1	x	x	-16%	x
COc1cccc2cc(C(=O)NCCc3c[nH]c4ccccc34)c(=O)oc12	-24%	-2%	-4%	12µM*
O=C(NC(c1ccc(Cl)cc1)c1ccsc1)C1CCN(CCOc2ccc(Cl)cc2)CC1 (stereo not given)	x	x	32µM*	5%
CCOCCCNC(=O)CSCc1nc(-c2ccc(OC)c(OC)c2)oc1C	x	x	14%	x
C#CC1CN(Cc2ccccc2)CC(C#C)N1C (stereo not given)	-22%	u	u	30µM*
NS(=O)(=O)c1ccc(CNC(=O)CCCSc2ccccc2)cc1	-7%	-3%	12%	30µM*
CN1CCN(c2cc(C(=O)O)c3cc(NC(=O)c4ccc(Cl)cc4)ccc3n2)CC1	x	x	-82%	x
Clc1ccccc1-c1ccc2ncnc(NCc3cccs3)c2c1	-3%	-11%	-21%	x
CCCNC(=O)NC(=O)COC(=O)c1csc(NCCC(C)C)n1	x	x	-25%	x
Cc1c(Br)c([N+](=O)[O-])nn1CCCC(=O)Nc1sc2c(c1C#N)CCC2	u	-10%	u	5.3µM*
CCOc1ccc(C(=O)C(CCC(CN(C)C)C(=O)c2ccc(OCC)cc2)CN(C)C)cc1 (stereo not given)	u	-2%	-13%	27µM*
Cn1c(-c2sccc2OCc2ccccc2)n[nH]c1=S	8%	35%	u	-8%
CCc1cccc(NC(=O)c2cc(-c3ccc[nH]3)n[nH]2)c1	x	x	22µM*	x
O=C(CSc1nc2ccccc2c(=O)n1Cc1ccccc1)Nc1ccc(Br)cc1C(=O)O	u	u	u	11µM*
SMILES	VDR inh	KAT2A inh	12-LOX inh	PLK1 PBD inh
COc1[nH]c(/N=C/c2ccccc2)c(C#N)c1C#N	-11%	-10%	u	21µM*
O=C(CSc1nc2[nH]ncc2c(=O)[nH]1)NCc1ccccc1	-3%	0%	-19%	-12%
Cc1ccccc1-c1ccc2ncnc(NCCN3CCOCC3)c2c1	50µM*	-24%	u	x
CC(=O)Nc1sc(N/N=C\c2ccc(O)cc2)nc1-c1cccs1	-23%	-4%	u	27µM*
CCOC(=O)c1c(NC(=S)NCCc2ccccc2)sc2c1CC(C(C)C)OC2 (stereo not given)	-13%	4%	u	-10%
O=C(c1ccncc1)N1CCC2(CCCN(c3cccc(-c4ccccc4)c3)C2)CC1	45µM*	-28%	u	x
COCCCN(C(=S)Nc1c(C)cc(C)cc1C)C(C)c1ccccn1 (stereo not given)	6%	-2%	u	24µM*
COc1cc(OC)c(NC(=O)CCn2ccn3nc4c(c3c2=O)CCCC4)cc1Cl	x	x	51%	x
N#Cc1ccc(N2C[C@@H]3OCC(=O)N(CC4CCCCC4)[C@@H]3C2)nc1	x	x	8%[176 µM]	x
NCCCCCCCN1CCCC1	x	x	0%	x
COC(=O)[C@H](Cc1ccc(OC)cc1)NC(=O)[C@H]1CN(C(=O)c2cccnc2)CCN1S(C)(=O)=O	x	x	-1%	x
COc1c(Br)cc2c(C)c(C(=O)O)oc2c1Br	-2%	3%	u	0%
COc1ccc(CN(C)C(=O)NCc2ccc(S(=O)(=O)N3CCCCC3)cc2)cc1	x	x	4%	x

Assay outcomes (PubChem BioAssay)
